This is an account of results in PubChem BioAssay AID880 (National Center for Advancing Translational Sciences (NCATS), 2007).

“And” between values parts separate entries of the source, which are not always exact repeats. Identical values can stand only once. Among all 230,000 compounds or so, about 1,000 (0.43%) were called active. Where a call stands in place of a potency, no number is given. For the sample, actives were picked, then their nearest neighbours and some compounds at random. Unmarked numbers belong to inactive results. Calls come from the whole dose curve; as a rule, active = well fitted inhibition curve with a large enough effect (not every such curve was filed as active); inactive = no such curve, though single readings can be large or run the other way.
Potency is the fitted concentration of half-maximal effect.

The target in this test is Guanine nucleotide-binding protein G(i) subunit alpha-1 (Homo sapiens) (UniProt P63096). The test is described as follows: qHTS Assay for Inhibitors of RGS12 GoLoco Motif Activity (Red Fluorophore). Note: nearly all actives have a fitted effect of over 30% in size. To be noted: Gai1:RGS12 GoLoco peptide FP, rhodamine, 10 min; series mostly up to 61.6 µM. Background: qHTS replaces the single test concentration by a dilution series.
Sequence of Guanine nucleotide-binding protein G(i) subunit alpha-1 (Homo sapiens) (P63096 whole entry, looked up): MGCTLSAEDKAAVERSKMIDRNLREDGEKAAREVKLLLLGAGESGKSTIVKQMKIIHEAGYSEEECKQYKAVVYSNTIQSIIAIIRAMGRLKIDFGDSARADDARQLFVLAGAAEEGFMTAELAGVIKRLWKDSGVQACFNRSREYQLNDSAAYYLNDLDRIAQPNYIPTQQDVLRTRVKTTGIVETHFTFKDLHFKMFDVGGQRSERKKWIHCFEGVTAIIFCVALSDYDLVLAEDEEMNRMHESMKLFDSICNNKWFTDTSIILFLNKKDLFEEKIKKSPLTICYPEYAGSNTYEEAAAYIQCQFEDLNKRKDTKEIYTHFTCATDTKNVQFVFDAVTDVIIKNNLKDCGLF
Turning to `CCS(=O)(=O)N1Cc2ccccc2CC1C(=O)Nc1nc2ccc(F)cc2s1` (stereo not given), the Potency result is “inactive”. Same read-out and setting: then `COC(=O)CCCCCN1C(=O)NC(c2ccc(-c3ccccc3)cc2)C(C(=O)OCc2ccccc2)=C1C` (stereo not given), with “inactive”.

Regarding `CCN1/C(=C/C(=S)Nc2ccccc2)Sc2ccccc21`, the Potency result is “inactive”. Same read-out and setting: the same measure for `CC1(C)C=CC(=O)[C@]2(C)C1CC(=O)[C@]1(C)C2CC[C@@]2(C)C(c3ccoc3)OC(=O)C3OC321` (stereo not given in full): “inactive”. On to `Cc1ccc(S(=O)(=O)c2ccc(Oc3ccccc3)cc2)cc1`, for which the Potency entry is “inactive”. Still for that read-out and setting: then `Cc1ccc(Nc2cc(C)nc3c(C)ccc([N+](=O)[O-])c23)cc1`, with “inactive”. Still for that read-out and setting: the same measure for `CN(C)CCCCCN(C)Cc1cc2ccccc2o1`: “inactive”; for `CCC(C)[C@@H](N)C(=O)O` (stereo not given in full): “inactive”.

As to `C[N+]1(CCNC(=O)/C=N/O)CCCCC1`, the Potency was 12.6 µM (active). For the molecule `COc1ccc(CCCOC(Cn2ccnc2)c2ccc(OC)cc2)cc1` (stereo not given), the Potency entry was “inactive”.

For the molecule `O=c1[nH]c(=O)c2nc3ccccc3nc2[nH]1`, the Potency entry was “inactive”.

For the molecule `O=C(NCCc1c[nH]c2ccccc12)c1cc2ccccc2oc1=O`, the Potency entry is “inactive”.

Turning to `COc1cccc(NC(=O)CN(C)C(=O)/C=C/c2cc(OC)ccc2OC)c1`, the Potency result is “inactive”.

Regarding `Cc1ccc(C(=O)N/C(=C/c2ccco2)C(=O)NCCc2c[nH]c3ccccc23)cc1C`, the Potency result was “inactive”.

Take `CC1(C)CC(N2CCN(C(c3ccccc3)c3ccccc3)CC2)=CC(=[N+]2CCCCC2)C1`: the Potency is 17.8 µM (active). Same read-out and setting: then `CCOC(=O)N1CCN(Cc2nc3ccc([N+](=O)[O-])cc3c(=O)n2-c2cccc(OC)c2)CC1`, with “inactive”; and `CCO[C@H]1OC(C(=O)NCc2ccccc2)=C[C@@H](c2coc3ccccc3c2=O)[C@@H]1CCCO`, with “inactive”. Still for that read-out and setting: then `O=C1OC(c2ccc(Cl)cc2)=N/C1=C\c1cccnc1`, with “inactive”; and `COC(=O)c1nn(-c2cccc(Cl)c2)ccc1=O`, with “inactive”; and `CCN1C(=O)c2cccc3c(N)ccc1c23`, with “inactive”. On the same count and under the same terms, then `Cc1ccc(CCCOC(=O)C[N+]2(C)CCCC2)cc1`, with 7.08 µM (active); and `C/C(=N\NC(=S)NC1CCCCC1)c1ccc(C)o1`, with “inactive”. With `Cc1ccccc1CN1C[C@@H]2C[C@@H](c3ccc4nsnc4c3)N3CCC[C@@]23C1=O`, the Potency result was “inactive”. The same measure, in the same setting: the same measure for `Nc1nc2c(ncn2[C@@H]2O[C@H](COP(=O)(O)OP(=O)(O)OP(=O)(O)O)[C@@H](O)C2O)c(=O)[nH]1` (stereo not given in full): “inactive”; for `S=c1[nH]nc(-c2ccccc2)n1/N=C/c1c[nH]c2ccccc12`: “inactive”. For the molecule `CCCCOC(=O)Cn1c(=O)n(CC(=O)OCCCC)c2cc(C)ccc21`, the Potency entry was “inactive”.

`Cc1ccccc1CC1(CO)CCCN(Cc2ccc3c(c2)OCCO3)C1` (stereo not given): the Potency entry was “inactive”. `Cc1cc2nc3c(=O)[nH]c(=O)nc-3n(C[C@H](O)[C@H](O)[C@H](O)CO)c2cc1C`: the Potency is 17.8 µM (active). The same measure, in the same setting: then `O=C(CC1SC(=Nc2ccccc2)N(Cc2ccccn2)C1=O)Nc1cccc(Cl)c1` (stereo not given), with “inactive”; and `CN(C)c1nc(=Nc2cccc(Cl)c2)ss1`, with “inactive”; and `CC/C=C\C/C=C\C/C=C\C/C=C\C/C=C\C/C=C\CCC(=O)NC(C)C(=O)O` (stereo not given), with “inactive”. In the case of `Cc1ccc(-c2csc(NC(=O)Cn3[nH]c(=O)c4ccccc4c3=O)n2)cc1`, the Potency entry was “inactive”. Turning to `COc1ccc(OCCC(=O)c2ccc(OC)cc2)cc1`, the Potency entry is “inactive”. Regarding `Cc1ccc(-c2ncc(Cl)cc2-c2ccc(S(C)(=O)=O)cc2)cn1`, the Potency result is “inactive”. On the same count and under the same terms, the same measure for `Cn1c(=O)n(Cc2ccco2)c(=N)c2c3c(sc21)CCCC3`: “inactive”; for `Cc1ccc(CN2CCN(/N=C/c3cccnc3)CC2)c(C)c1`: “inactive”; for `C=CC(=O)OCCOCCOCCOCCOC(=O)C=C`: “inactive”. On the same count and under the same terms, then `COc1ccc(-c2nc(CS(=O)CC(=O)NCc3cccnc3)c(C)o2)cc1OC` (stereo not given), with “inactive”. On the same count and under the same terms, the same measure for `Cc1nc(-c2ccccc2)sc1C(=O)/C=C/N(C)C`: “inactive”; for `Nc1ccc2c3c(cccc13)C(=O)NC2=O`: 3.16 µM (active) and 20 µM (active); for `CC(Sc1nc2c([nH]c3ccccc32)c(=O)n1C)c1ccccc1` (stereo not given): “inactive”. `CC(Oc1ccc(-c2ccccc2)c(F)c1)c1ccn(S(=O)(=O)c2cccc3ccccc23)n1` (stereo not given): the Potency result is “inactive”. Still for that read-out and setting: the same measure for `O=C(c1ccc(F)cc1)N1CCCC(c2nc(-c3cccs3)no2)C1` (stereo not given): “inactive”. The same measure, in the same setting: then `CC[N+](C)(CC)CCC[n+]1c(-c2ccccc2)c2cc(N)ccc2c2ccc(N)cc21`, with 4.47 µM (active) and 12.6 µM (active); and `CC(C)S(=O)(=O)c1csc(NC(=O)Nc2ccc(Cl)cc2)c1Cl`, with “inactive”; and `O=C(Nc1ccc(O)cc1)c1ccccc1O`, with “inactive”. The same measure, in the same setting: then `CC(C)(C)C1CCC(=NNC(=O)c2cc(-c3ccccc3)n[nH]2)CC1` (stereo not given), with “inactive”; and `N#Cc1ccsc1NC(=O)CN1CCN(S(=O)(=O)c2cc(Cl)ccc2Cl)CC1`, with “inactive”; and `COc1ccc(CC(N)C(=O)NC2C(O)[C@H](n3cnc4c(N(C)C)ncnc43)O[C@@H]2CO)cc1` (stereo not given in full), with “inactive”.

On to `COCCNC(=O)/C(C#N)=C/c1nc(N(C)C)n(-c2ccc(F)cc2)c1Cl`, for which the Potency entry was “inactive”. On the same count and under the same terms, the same measure for `COc1ccc(/C=C(\C#N)C(=O)NCCCn2ccnc2)cc1`: “inactive”; for `O=c1[nH]c2ccccc2n2c(-c3ccccc3)nnc12`: 12.6 µM (active); for `O=C(CCCNS(=O)(=O)c1cccc2nsnc12)NCCN1CCN(c2ccccc2F)CC1`: “inactive”. Take `Cc1cccc([C@H]2[C@@H]3C=CC[C@@H](C)[C@@H]3C(=O)N2Cc2ccccc2)c1`: the activity, negative = inhibition was 6.72% [at 88.7 µM]. With `CCN1/C(=C\c2ccc3ccccc3[n+]2CC)Sc2cc(C)ccc21`, the Potency result is “inactive”. Still for that read-out and setting: the same measure for `Cc1nc2c(c(=O)n1Cc1ccco1)c1nc3ccccc3nc1n2Cc1ccccc1`: “inactive”.

As for `CC(C)=C(NC(=O)c1ccccc1)C(=O)N/N=C(\C)c1ccccc1O`, the Potency entry is “inactive”. Turning to `CCOC(=O)C1=C(C(=O)OCC)C(C(=O)OCC)N(S(=O)(=O)C(F)(F)F)c2ccccc21` (stereo not given), the Potency entry was “inactive”. On the same count and under the same terms, the same measure for `O=C(c1ccccc1)c1ccc(OCC(O)CN2CCCC2)cc1` (stereo not given): “inactive”. Turning to `Cc1ccc(C2=C/C(=C\c3cccnc3)C(=O)O2)cc1`, the Potency is 0.794 µM (active).

Take `CC1=C/C(=N\OS(=O)(=O)c2ccccc2)C=CC1=O`: the Potency is 28.2 µM (active). As for `N#C/C(=C\c1ccc(-c2cccc([N+](=O)[O-])c2)o1)C(=O)NCCN1CCOCC1`, the Potency result is “inactive”.

For the molecule `COC1(C2=NCCN2)COc2ccccc2O1` (stereo not given), the Potency entry was “inactive”. On the same count and under the same terms, then `CCN1/C(=C/c2ccc3ccc(C)cc3[n+]2CC)Sc2ccccc21`, with 0.708 µM (active); and `NCCC(=O)c1ccccc1N`, with “inactive”.
